A number with no mark means an inactive call.
System: Vero E6 infected with SARS-CoV-2
Assay: inhibition of SARS-CoV-2 cytopathic effect; higher = more antiviral protection, active = above 15
Settings: 48 h

CC/C(=C(/CC)c1ccc(OP(=O)(O)O)cc1)c1ccc(OP(=O)(O)O)cc1 [fosfestrol]
inhibition of SARS-CoV-2 cytopathic effect (1 nM): -0.34% | inhibition of SARS-CoV-2 cytopathic effect (8.33 nM): 2.21% | inhibition of SARS-CoV-2 cytopathic effect (100 nM): -0.95% | inhibition of SARS-CoV-2 cytopathic effect (833.33 nM): 0.3% | inhibition of SARS-CoV-2 cytopathic effect (10000 nM): -0.17%

NCCCCN=C(N)N [agmatine]
inhibition of SARS-CoV-2 cytopathic effect (1 nM): 2.36% | inhibition of SARS-CoV-2 cytopathic effect (8.33 nM): 2.56% | inhibition of SARS-CoV-2 cytopathic effect (100 nM): -1.24% | inhibition of SARS-CoV-2 cytopathic effect (833.33 nM): -2.12% | inhibition of SARS-CoV-2 cytopathic effect (10000 nM): -4.69%

C=CC(=O)Nc1cccc(Oc2nc(Nc3ccc(N4CCN(C)CC4)cc3OC)ncc2Cl)c1
inhibition of SARS-CoV-2 cytopathic effect (1 nM): -1.07% | inhibition of SARS-CoV-2 cytopathic effect (8.33 nM): 3.52% | inhibition of SARS-CoV-2 cytopathic effect (100 nM): -0.84% | inhibition of SARS-CoV-2 cytopathic effect (833.33 nM): -9.12% | inhibition of SARS-CoV-2 cytopathic effect (10000 nM): -11.8%

CON(C)C(=O)N1N=C(c2cc(F)ccc2F)S[C@@]1(CCCN)c1ccccc1 [filanesib]
inhibition of SARS-CoV-2 cytopathic effect (1 nM): -0.78% | inhibition of SARS-CoV-2 cytopathic effect (8.33 nM): -1.05% | inhibition of SARS-CoV-2 cytopathic effect (100 nM): -1.91% | inhibition of SARS-CoV-2 cytopathic effect (833.33 nM): -0.01% | inhibition of SARS-CoV-2 cytopathic effect (10000 nM): -2.39%

C=CCOc1ccccc1OCC(O)CNC(C)C (stereo not given) [oxprenolol]
inhibition of SARS-CoV-2 cytopathic effect (1 nM): 1.58% | inhibition of SARS-CoV-2 cytopathic effect (8.33 nM): -0.87% | inhibition of SARS-CoV-2 cytopathic effect (100 nM): -1.99% | inhibition of SARS-CoV-2 cytopathic effect (833.33 nM): -0.79% | inhibition of SARS-CoV-2 cytopathic effect (10000 nM): -0.79%

Oc1ccc(OCc2ccccc2)cc1 [monobenzone]
inhibition of SARS-CoV-2 cytopathic effect (1 nM): -1.3% | inhibition of SARS-CoV-2 cytopathic effect (8.33 nM): -1.35% | inhibition of SARS-CoV-2 cytopathic effect (100 nM): -0.07% | inhibition of SARS-CoV-2 cytopathic effect (833.33 nM): -0.61% | inhibition of SARS-CoV-2 cytopathic effect (10000 nM): -2.93%

N=C(NCCCCCCNC(=N)NC(=N)Nc1ccc(Cl)cc1)NC(=N)Nc1ccc(Cl)cc1 [chlorhexidine]
inhibition of SARS-CoV-2 cytopathic effect (1 nM): 3.47% | inhibition of SARS-CoV-2 cytopathic effect (8.33 nM): 4.11% | inhibition of SARS-CoV-2 cytopathic effect (100 nM): 4.83% | inhibition of SARS-CoV-2 cytopathic effect (833.33 nM): 2.74% | inhibition of SARS-CoV-2 cytopathic effect (10000 nM): -3.2%

CCCN(CCc1cccs1)[C@H]1CCc2c(O)cccc2C1 [rotigotine]
inhibition of SARS-CoV-2 cytopathic effect (1 nM): 0.32% | inhibition of SARS-CoV-2 cytopathic effect (8.33 nM): -0.89% | inhibition of SARS-CoV-2 cytopathic effect (100 nM): 1.13% | inhibition of SARS-CoV-2 cytopathic effect (833.33 nM): -1.26% | inhibition of SARS-CoV-2 cytopathic effect (10000 nM): -6.53%

COc1ccc(NC(=O)c2ccc(-c3ccc(-c4noc(C)n4)cc3C)cc2)cc1OCCN(C)C
inhibition of SARS-CoV-2 cytopathic effect (1 nM): -0.44% | inhibition of SARS-CoV-2 cytopathic effect (8.33 nM): -0.62% | inhibition of SARS-CoV-2 cytopathic effect (100 nM): -0.42% | inhibition of SARS-CoV-2 cytopathic effect (833.33 nM): -0.17% | inhibition of SARS-CoV-2 cytopathic effect (10000 nM): 5.11%

COCCOc1ccc2c(c1)ncn2-c1ccc2cccc(N3CCC(N)CC3)c2n1
inhibition of SARS-CoV-2 cytopathic effect (1 nM): -0.92% | inhibition of SARS-CoV-2 cytopathic effect (8.33 nM): 2.04% | inhibition of SARS-CoV-2 cytopathic effect (100 nM): 0.64% | inhibition of SARS-CoV-2 cytopathic effect (833.33 nM): 1.12% | inhibition of SARS-CoV-2 cytopathic effect (10000 nM): -2.22%

[O-][n+]1ccccc1[S-].[O-][n+]1ccccc1[S-].[Zn+2] [pyrithione-zinc]
inhibition of SARS-CoV-2 cytopathic effect (1 nM): 1.44% | inhibition of SARS-CoV-2 cytopathic effect (8.33 nM): 0.32% | inhibition of SARS-CoV-2 cytopathic effect (100 nM): 1.01% | inhibition of SARS-CoV-2 cytopathic effect (833.33 nM): 29.9% (active) | inhibition of SARS-CoV-2 cytopathic effect (10000 nM): -21.9%

CCCCCCN(CCCCCC)C(=O)Cc1c(-c2ccc(Cl)cc2)[nH]c2ccc(Cl)cc12
inhibition of SARS-CoV-2 cytopathic effect (1 nM): 1.54% | inhibition of SARS-CoV-2 cytopathic effect (8.33 nM): 2.57% | inhibition of SARS-CoV-2 cytopathic effect (100 nM): -1.81% | inhibition of SARS-CoV-2 cytopathic effect (833.33 nM): -0.56% | inhibition of SARS-CoV-2 cytopathic effect (10000 nM): -0.57%

CN(C)CCCSc1ccccc1NC(=O)/C=C/c1ccccc1 [cinanserin]
inhibition of SARS-CoV-2 cytopathic effect (1 nM): 1.46% | inhibition of SARS-CoV-2 cytopathic effect (8.33 nM): 0.94% | inhibition of SARS-CoV-2 cytopathic effect (100 nM): -0.47% | inhibition of SARS-CoV-2 cytopathic effect (833.33 nM): -4.69% | inhibition of SARS-CoV-2 cytopathic effect (10000 nM): -4.38%

CCN(CC)C(=O)N1CCN(C)CC1 [diethylcarbamazine]
inhibition of SARS-CoV-2 cytopathic effect (1 nM): -4.87% | inhibition of SARS-CoV-2 cytopathic effect (8.33 nM): -4.75% | inhibition of SARS-CoV-2 cytopathic effect (100 nM): -2.46% | inhibition of SARS-CoV-2 cytopathic effect (833.33 nM): 0.55% | inhibition of SARS-CoV-2 cytopathic effect (10000 nM): -2.31%

CN1C(=O)CC(C)(c2ccccc2)C1=O (stereo not given) [methsuximide]
inhibition of SARS-CoV-2 cytopathic effect (1 nM): -1.1% | inhibition of SARS-CoV-2 cytopathic effect (8.33 nM): 0% | inhibition of SARS-CoV-2 cytopathic effect (100 nM): 1.03% | inhibition of SARS-CoV-2 cytopathic effect (833.33 nM): 0.88% | inhibition of SARS-CoV-2 cytopathic effect (10000 nM): -0.14%

CN1CCC(COc2cnc(-c3cccc(Cn4nc(-c5cccc(C#N)c5)ccc4=O)c3)nc2)CC1
inhibition of SARS-CoV-2 cytopathic effect (1 nM): 1% | inhibition of SARS-CoV-2 cytopathic effect (8.33 nM): 1.71% | inhibition of SARS-CoV-2 cytopathic effect (100 nM): 1.4% | inhibition of SARS-CoV-2 cytopathic effect (833.33 nM): 2.63% | inhibition of SARS-CoV-2 cytopathic effect (10000 nM): 9.19%

Cc1ccc(Cl)c(OCC(O)CNC(C)(C)C)c1 (stereo not given) [bupranolol]
inhibition of SARS-CoV-2 cytopathic effect (1 nM): 1.32% | inhibition of SARS-CoV-2 cytopathic effect (8.33 nM): -0.4% | inhibition of SARS-CoV-2 cytopathic effect (100 nM): -5.32% | inhibition of SARS-CoV-2 cytopathic effect (833.33 nM): -1.98% | inhibition of SARS-CoV-2 cytopathic effect (10000 nM): -0.94%
